Measurements: publication PMC7862700, “An all-to-all approach to the identification of sequence-specific readers for epigenetic DNA modifications on cytosine”

What was measured:
Test in all cases: DAPPL (digital affinity profiling via proximity ligation, sequencing); 10 mM Tris-HCl pH 7.5, 50 mM NaCl, 1 mM DTT, 4% glycerol, room temperature, 30 min; GST-TFs on glutathione beads, 16-mer random dsDNA library, 0.1% formaldehyde crosslink after washing; high values mean tight binding
[1] = target: T1, FLI1 (Homo sapiens, UniProt Q01543 1-452); conditions: protein: recombinant; tags: N-terminal GST; dsDNA, one strand shown
T1 sequence: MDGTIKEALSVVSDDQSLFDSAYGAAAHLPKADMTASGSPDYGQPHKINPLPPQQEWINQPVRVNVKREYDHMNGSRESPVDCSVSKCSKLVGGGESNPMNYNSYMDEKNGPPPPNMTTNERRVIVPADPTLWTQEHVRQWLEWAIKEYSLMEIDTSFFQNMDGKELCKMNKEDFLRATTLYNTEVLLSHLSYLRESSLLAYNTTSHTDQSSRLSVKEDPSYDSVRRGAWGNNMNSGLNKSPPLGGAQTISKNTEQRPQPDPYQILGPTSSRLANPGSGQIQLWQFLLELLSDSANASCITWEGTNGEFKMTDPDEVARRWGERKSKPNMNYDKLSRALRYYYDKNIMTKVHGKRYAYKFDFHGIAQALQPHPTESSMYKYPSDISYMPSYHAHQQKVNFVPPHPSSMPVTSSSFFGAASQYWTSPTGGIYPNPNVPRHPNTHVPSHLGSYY
Method in brief: (§1)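 Each value of binding signal is a hexamer's read frequency for a factor divided by the same hexamer's frequency in the tag-only sample. Barcoded, bead-captured GST fusions of human transcription factors made in yeast were pooled with that sample and incubated with 200 nmole of a random double-stranded 16-mer DNA library in Tris/NaCl/DTT/glycerol buffer at room temperature for 30 min. Washing, 0.1% formaldehyde crosslinking, proximity ligation, PCR and Illumina NextSeq500 sequencing followed.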

[2] = target: T2, ELK1 (Homo sapiens, UniProt P19419 1-428); conditions: protein: recombinant; tags: N-terminal GST; dsDNA, one strand shown
T2 sequence: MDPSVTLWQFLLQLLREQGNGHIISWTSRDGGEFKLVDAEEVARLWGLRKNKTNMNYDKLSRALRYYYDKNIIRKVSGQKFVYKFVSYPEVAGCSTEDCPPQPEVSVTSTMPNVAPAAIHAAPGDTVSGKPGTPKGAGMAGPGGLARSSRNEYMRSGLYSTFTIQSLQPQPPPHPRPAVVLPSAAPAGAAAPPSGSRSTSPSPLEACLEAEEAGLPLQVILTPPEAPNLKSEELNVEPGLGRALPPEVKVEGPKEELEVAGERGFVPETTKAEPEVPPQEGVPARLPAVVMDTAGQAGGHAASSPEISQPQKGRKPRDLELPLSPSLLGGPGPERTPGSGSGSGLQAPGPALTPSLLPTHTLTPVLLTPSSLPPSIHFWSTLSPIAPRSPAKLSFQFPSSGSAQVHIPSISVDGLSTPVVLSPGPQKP
Method in brief: as §1

[3] = target: T3, GABPA (Homo sapiens, UniProt Q06546 1-454); conditions: protein: recombinant; tags: N-terminal GST; dsDNA, one strand shown
T3 sequence: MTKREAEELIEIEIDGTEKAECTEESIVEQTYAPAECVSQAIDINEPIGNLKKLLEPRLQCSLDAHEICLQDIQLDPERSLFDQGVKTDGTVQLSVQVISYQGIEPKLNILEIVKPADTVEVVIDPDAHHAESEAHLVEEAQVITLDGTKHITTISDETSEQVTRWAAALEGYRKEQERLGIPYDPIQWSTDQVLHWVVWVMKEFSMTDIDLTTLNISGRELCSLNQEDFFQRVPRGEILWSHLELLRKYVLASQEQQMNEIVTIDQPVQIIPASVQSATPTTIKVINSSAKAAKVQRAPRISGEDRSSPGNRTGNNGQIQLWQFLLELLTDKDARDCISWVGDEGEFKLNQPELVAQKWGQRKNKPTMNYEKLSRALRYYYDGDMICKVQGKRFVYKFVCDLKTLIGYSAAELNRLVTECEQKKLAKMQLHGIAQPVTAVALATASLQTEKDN
Method in brief: as §1

[4] = target: T4, ERG (Homo sapiens, UniProt P11308 1-479); conditions: protein: recombinant; tags: N-terminal GST; dsDNA, one strand shown
T4 sequence: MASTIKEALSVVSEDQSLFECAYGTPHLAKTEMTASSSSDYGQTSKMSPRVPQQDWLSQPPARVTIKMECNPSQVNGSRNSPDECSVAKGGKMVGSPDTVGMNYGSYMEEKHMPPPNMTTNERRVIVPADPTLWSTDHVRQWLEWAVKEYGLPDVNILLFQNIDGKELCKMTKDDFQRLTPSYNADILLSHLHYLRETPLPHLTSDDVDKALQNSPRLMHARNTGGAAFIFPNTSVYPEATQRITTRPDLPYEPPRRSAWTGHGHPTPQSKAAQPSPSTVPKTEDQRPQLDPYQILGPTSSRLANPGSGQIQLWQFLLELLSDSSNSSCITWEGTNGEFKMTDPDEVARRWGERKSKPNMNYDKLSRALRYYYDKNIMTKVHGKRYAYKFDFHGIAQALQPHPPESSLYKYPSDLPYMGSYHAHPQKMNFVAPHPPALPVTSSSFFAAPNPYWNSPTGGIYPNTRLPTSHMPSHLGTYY
Method in brief: as §1

[5] = target: ELF1 (Homo sapiens, UniProt P32519 1-619); conditions: protein: recombinant; tags: N-terminal GST; dsDNA, one strand shown
ELF1, sequence (P32519 whole entry): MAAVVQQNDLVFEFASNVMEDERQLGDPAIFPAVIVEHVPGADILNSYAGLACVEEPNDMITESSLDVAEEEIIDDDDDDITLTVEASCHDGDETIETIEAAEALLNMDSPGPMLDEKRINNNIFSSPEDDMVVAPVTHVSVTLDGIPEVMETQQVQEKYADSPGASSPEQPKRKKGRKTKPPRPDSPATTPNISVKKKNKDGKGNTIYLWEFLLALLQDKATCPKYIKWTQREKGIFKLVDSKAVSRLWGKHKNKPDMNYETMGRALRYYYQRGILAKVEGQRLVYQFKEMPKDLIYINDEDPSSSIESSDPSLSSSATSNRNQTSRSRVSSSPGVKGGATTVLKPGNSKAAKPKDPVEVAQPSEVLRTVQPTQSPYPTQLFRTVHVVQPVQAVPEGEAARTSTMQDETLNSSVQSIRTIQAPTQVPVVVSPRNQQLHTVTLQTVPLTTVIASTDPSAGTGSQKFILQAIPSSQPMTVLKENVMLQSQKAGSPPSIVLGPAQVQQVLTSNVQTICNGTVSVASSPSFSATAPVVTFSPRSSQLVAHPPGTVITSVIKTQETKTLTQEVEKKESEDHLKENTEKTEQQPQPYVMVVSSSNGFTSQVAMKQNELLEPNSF
Method in brief: as §1

[6] = target: T5, EHF (Homo sapiens, UniProt Q9NZC4 1-300); conditions: protein: recombinant; tags: N-terminal GST; dsDNA, one strand shown
T5 sequence: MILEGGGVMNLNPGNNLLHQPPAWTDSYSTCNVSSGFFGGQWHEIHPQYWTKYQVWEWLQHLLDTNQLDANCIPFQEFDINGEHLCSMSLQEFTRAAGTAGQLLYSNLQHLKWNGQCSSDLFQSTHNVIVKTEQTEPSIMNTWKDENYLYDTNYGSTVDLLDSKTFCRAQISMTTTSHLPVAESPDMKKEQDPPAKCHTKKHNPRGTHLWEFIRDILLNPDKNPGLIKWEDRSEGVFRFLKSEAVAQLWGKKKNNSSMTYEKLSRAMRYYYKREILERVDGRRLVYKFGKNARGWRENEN
Method in brief: as §1

[7] = target: SPI1 (Homo sapiens, UniProt P17947 1-270); conditions: protein: recombinant; tags: N-terminal GST; dsDNA, one strand shown
Method in brief: as §1

[8] = target: SPIB (Homo sapiens, UniProt Q01892 1-262); conditions: protein: recombinant; tags: N-terminal GST; dsDNA, one strand shown
SPIB, sequence (Q01892 whole entry): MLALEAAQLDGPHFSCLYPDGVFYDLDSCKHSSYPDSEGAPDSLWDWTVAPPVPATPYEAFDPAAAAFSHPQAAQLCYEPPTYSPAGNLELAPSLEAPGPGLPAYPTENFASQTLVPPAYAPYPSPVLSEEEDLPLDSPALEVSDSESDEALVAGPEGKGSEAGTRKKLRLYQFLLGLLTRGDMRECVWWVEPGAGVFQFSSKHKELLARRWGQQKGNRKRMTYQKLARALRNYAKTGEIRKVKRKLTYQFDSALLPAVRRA
Method in brief: as §1

[9] = target: T6, ELK3 (Homo sapiens, UniProt P41970 1-407); conditions: protein: recombinant; tags: N-terminal GST; dsDNA, one strand shown
T6 sequence: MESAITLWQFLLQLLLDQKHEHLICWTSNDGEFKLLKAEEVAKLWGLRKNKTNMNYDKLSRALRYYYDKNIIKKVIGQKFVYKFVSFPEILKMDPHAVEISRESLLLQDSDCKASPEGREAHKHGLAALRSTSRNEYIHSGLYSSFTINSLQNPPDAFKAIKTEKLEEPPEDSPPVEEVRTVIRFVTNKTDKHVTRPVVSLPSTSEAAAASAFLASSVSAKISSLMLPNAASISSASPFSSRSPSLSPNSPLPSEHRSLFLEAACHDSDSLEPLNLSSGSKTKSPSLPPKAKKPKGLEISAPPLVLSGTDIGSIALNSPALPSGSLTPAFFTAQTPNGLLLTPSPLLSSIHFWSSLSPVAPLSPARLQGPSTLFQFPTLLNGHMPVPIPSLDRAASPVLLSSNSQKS
Method in brief: as §1

[10] = target: T7, FEV (Homo sapiens, UniProt Q99581 1-238); conditions: protein: recombinant; tags: N-terminal GST; dsDNA, one strand shown
T7 sequence: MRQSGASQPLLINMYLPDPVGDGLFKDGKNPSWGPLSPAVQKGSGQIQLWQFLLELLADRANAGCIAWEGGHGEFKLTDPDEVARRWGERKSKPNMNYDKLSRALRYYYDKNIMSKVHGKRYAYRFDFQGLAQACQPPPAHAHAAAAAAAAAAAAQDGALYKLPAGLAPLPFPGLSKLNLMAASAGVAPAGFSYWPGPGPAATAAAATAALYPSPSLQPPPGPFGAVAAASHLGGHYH
Method in brief: as §1

[11] = target: ETV5 (Homo sapiens, UniProt P41161 1-510); conditions: protein: recombinant; tags: N-terminal GST; dsDNA, one strand shown
ETV5, sequence (P41161 whole entry): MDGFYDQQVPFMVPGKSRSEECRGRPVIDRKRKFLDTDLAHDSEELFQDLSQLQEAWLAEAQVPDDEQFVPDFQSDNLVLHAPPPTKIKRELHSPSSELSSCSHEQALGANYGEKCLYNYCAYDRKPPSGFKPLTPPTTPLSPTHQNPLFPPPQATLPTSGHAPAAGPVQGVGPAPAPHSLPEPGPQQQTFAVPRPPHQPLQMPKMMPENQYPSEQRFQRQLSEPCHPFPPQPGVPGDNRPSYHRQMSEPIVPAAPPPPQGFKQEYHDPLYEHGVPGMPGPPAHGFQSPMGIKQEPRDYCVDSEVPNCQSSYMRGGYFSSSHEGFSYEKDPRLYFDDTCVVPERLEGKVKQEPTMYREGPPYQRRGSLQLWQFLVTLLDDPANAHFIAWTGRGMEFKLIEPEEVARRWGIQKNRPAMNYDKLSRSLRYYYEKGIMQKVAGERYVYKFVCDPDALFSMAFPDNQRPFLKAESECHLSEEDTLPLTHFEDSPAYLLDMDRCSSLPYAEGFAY
Method in brief: as §1

[12] = target: HSF1 (Homo sapiens, UniProt Q00613 1-529); conditions: protein: recombinant; tags: N-terminal GST; chain copies: 3; dsDNA, one strand shown
HSF1, sequence (Q00613 whole entry): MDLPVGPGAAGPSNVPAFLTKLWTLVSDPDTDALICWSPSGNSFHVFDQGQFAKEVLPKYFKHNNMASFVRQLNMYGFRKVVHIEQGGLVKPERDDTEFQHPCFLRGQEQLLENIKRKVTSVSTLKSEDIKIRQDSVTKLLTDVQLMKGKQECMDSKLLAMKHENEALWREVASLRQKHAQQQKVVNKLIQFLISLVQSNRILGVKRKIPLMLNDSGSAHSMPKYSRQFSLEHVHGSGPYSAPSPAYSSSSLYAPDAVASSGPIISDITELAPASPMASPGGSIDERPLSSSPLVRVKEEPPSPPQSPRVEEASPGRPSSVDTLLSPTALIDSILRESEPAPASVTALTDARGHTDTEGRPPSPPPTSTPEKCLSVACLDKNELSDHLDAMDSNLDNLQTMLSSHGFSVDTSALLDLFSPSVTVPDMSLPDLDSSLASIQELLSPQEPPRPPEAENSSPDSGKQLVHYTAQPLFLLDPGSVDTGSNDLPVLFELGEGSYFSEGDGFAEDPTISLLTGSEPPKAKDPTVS
Method in brief: as §1

[13] = target: T8, SPIC (Homo sapiens, UniProt Q8N5J4 1-248); conditions: protein: recombinant; tags: N-terminal GST; dsDNA, one strand shown
T8 sequence: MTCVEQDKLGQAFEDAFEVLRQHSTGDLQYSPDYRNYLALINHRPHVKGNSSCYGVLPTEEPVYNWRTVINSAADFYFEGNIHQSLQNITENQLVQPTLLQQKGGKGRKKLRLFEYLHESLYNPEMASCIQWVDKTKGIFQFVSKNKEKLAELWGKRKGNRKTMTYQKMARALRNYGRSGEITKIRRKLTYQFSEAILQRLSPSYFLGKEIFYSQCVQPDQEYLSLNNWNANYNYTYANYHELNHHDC
Method in brief: as §1

[14] = target: ELF4 (Homo sapiens, UniProt Q99607 1-663); conditions: protein: recombinant; tags: N-terminal GST; dsDNA, one strand shown
ELF4, sequence (Q99607 whole entry): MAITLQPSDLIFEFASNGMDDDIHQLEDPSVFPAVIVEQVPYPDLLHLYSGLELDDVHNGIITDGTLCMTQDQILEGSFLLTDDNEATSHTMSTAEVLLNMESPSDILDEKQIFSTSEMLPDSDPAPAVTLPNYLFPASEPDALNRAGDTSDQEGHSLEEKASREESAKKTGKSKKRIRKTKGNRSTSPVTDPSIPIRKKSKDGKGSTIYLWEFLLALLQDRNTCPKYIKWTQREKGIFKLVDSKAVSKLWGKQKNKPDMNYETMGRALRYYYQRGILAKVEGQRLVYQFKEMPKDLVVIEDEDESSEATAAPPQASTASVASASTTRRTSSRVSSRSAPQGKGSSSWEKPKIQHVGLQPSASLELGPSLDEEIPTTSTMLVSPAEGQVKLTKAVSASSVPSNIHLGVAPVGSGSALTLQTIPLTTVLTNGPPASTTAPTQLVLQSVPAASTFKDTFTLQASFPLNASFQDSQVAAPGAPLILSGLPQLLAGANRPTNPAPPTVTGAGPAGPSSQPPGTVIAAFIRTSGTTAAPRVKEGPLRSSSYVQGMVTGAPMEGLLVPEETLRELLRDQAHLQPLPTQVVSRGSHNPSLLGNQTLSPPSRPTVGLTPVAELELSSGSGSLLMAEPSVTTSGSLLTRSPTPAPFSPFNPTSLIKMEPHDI
Method in brief: as §1

[15] = target: T9, ELK4 (Homo sapiens, UniProt P28324-2 1-405); conditions: protein: recombinant; tags: N-terminal GST; dsDNA, one strand shown
T9 sequence: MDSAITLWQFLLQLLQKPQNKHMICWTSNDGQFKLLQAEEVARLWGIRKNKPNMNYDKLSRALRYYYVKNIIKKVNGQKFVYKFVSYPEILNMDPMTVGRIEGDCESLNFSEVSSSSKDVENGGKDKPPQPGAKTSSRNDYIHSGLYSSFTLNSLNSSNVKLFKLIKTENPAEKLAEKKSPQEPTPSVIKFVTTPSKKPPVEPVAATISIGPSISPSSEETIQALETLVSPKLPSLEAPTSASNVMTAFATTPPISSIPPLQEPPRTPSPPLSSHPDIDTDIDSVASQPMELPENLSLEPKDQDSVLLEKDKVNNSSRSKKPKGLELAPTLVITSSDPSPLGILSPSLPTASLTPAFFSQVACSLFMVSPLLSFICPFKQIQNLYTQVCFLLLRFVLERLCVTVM
Method in brief: as §1

[16] = target: T10, ETV2 (Homo sapiens, UniProt O00321 1-342); conditions: protein: recombinant; tags: N-terminal GST; dsDNA, one strand shown
T10 sequence: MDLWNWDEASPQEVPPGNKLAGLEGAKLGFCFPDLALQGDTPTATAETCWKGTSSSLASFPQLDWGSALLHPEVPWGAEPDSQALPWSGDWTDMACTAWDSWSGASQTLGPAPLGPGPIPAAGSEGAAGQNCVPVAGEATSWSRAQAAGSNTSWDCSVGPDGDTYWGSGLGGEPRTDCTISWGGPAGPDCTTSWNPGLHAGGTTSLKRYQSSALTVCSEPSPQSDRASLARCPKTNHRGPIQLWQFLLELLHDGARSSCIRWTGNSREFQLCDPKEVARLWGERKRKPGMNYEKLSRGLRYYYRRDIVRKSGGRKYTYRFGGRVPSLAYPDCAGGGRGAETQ
Method in brief: as §1

[17] = target: T11, ELF3 (Homo sapiens, UniProt P78545 1-371); conditions: protein: recombinant; tags: N-terminal GST; dsDNA, one strand shown
T11 sequence: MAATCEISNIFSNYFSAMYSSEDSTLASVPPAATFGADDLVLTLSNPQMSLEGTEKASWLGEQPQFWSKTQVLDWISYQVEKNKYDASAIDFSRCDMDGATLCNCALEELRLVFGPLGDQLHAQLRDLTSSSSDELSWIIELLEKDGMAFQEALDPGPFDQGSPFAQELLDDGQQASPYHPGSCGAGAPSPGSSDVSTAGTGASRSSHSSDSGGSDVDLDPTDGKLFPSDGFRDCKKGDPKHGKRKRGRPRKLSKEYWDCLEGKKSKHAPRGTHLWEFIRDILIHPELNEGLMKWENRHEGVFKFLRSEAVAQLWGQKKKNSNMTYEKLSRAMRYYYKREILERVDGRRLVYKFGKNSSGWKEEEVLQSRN
Method in brief: as §1

[18] = target: CRX (Homo sapiens, UniProt O43186 1-299); conditions: protein: recombinant; tags: N-terminal GST; dsDNA, one strand shown
CRX, sequence (O43186 whole entry): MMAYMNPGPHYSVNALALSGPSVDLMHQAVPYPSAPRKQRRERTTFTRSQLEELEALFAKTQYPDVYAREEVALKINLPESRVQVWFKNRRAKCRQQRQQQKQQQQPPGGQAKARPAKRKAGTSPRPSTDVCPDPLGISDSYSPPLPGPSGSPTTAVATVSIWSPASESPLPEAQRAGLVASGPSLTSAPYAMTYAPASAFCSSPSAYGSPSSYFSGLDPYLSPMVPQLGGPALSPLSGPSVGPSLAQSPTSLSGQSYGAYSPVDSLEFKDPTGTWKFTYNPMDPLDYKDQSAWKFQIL
Method in brief: as §1

[19] = target: ETV1 (Homo sapiens, UniProt P50549 1-477); conditions: protein: recombinant; tags: N-terminal GST; dsDNA, one strand shown
ETV1, sequence (P50549 whole entry): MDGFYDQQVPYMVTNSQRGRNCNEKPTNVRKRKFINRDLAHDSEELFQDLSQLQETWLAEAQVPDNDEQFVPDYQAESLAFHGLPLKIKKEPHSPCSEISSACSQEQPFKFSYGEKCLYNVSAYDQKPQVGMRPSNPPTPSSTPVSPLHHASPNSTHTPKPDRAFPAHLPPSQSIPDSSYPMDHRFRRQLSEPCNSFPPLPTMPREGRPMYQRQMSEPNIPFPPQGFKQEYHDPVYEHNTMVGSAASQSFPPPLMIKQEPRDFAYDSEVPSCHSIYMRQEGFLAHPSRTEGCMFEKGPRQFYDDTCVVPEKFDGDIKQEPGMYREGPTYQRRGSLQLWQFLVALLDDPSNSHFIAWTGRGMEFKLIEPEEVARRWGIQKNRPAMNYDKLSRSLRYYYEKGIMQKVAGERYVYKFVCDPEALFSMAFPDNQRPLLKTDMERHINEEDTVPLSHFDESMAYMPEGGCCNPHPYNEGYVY
Method in brief: as §1

For AAACAC, the binding signal [1] was 1.25 fold enrichment (6-mer frequency, TF over GST control), the binding signal [2] was 1.33 fold enrichment (6-mer frequency, TF over GST control) and the binding signal [3] was 1.24 fold enrichment (6-mer frequency, TF over GST control). The binding signal [4] was 1.33 fold enrichment (6-mer frequency, TF over GST control), the binding signal [5] was 1.31 fold enrichment (6-mer frequency, TF over GST control) and the binding signal [6] was 1.35 fold enrichment (6-mer frequency, TF over GST control). For the same sequence, the binding signal [7] was 1.3 fold enrichment (6-mer frequency, TF over GST control), the binding signal [8] was 1.27 fold enrichment (6-mer frequency, TF over GST control) and the binding signal [9] was 1.24 fold enrichment (6-mer frequency, TF over GST control). For the same sequence, the binding signal [10] was 1.31 fold enrichment (6-mer frequency, TF over GST control), the binding signal [11] was 1.24 fold enrichment (6-mer frequency, TF over GST control) and the binding signal [12] was 1.09 fold enrichment (6-mer frequency, TF over GST control). The binding signal [13] was 1.24 fold enrichment (6-mer frequency, TF over GST control), the binding signal [14] was 1.34 fold enrichment (6-mer frequency, TF over GST control) and the binding signal [15] was 1.27 fold enrichment (6-mer frequency, TF over GST control). The binding signal [16] was 1.36 fold enrichment (6-mer frequency, TF over GST control), the binding signal [17] was 1.33 fold enrichment (6-mer frequency, TF over GST control) and the binding signal [18] was 1.05 fold enrichment (6-mer frequency, TF over GST control). The binding signal [19] was 1.26 fold enrichment (6-mer frequency, TF over GST control).
